# Mtb hypoxia inh: inhibitors of hypoxia-regulated fluorescent reporter in Mycobacterium tuberculosis. hit rate 0.1% among 300,000. M. tuberculosis hypoxia-regulated fluorescent reporter, fluorescence. fluorescence inhibition, % (test concentration not listed); in the data active = fluorescence inhibition mostly above about 23%, no sharp cut-off; inactive = mostly below about 17%
# VHR inh abs: DUSP3 (human) phosphatase inhibition; recombinant VHR phosphatase, pNPP absorbance; inhibition, % at 13.3 µM; P51452; hit rate 0.52% among 290,000; in the data active = inhibition above about 50%
# Target sequence (P51452 whole entry, looked up): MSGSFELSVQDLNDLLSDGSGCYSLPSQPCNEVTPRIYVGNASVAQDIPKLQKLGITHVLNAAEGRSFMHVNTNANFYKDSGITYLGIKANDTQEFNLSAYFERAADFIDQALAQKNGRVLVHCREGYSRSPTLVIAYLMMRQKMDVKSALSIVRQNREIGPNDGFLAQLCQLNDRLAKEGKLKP
# GDH-TPI inh: GDH-TPI coupled enzyme inhibition counter-screen. GDH-TPI coupled enzyme counterscreen, NADH absorbance. inhibition, % at 4.8 µM. hit rate 1.2% among 360,000. AID 588335; in the data active = inhibition above about 30%;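 note: 0% = DMSO wells and 100% = wells lacking the enzyme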
# FBA Mtb inh: Mtb fructose-bisphosphate aldolase inhibition; P9WQA3; purified M. tuberculosis FBA, fluorescence read-out; inhibition, % at 1 µM; hit rate 2.3% among 360,000; AID 588726; in the data active = inhibition above about 27%;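 note: 0% = vehicle and 100% = reference inhibitor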
# Target sequence (P9WQA3 whole entry, looked up): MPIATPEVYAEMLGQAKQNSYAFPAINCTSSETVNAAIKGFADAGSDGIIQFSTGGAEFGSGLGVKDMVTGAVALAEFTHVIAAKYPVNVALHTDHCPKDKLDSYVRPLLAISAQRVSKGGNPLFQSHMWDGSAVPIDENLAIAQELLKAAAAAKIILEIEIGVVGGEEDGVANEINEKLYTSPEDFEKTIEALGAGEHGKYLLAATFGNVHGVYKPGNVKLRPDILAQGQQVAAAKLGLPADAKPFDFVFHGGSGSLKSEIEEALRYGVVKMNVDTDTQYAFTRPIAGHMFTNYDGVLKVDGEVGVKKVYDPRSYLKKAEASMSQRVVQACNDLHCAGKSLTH
# Mtb betalactam: beta-lactam sensitization of Mtb H37Rv. M. tuberculosis H37Rv growth with meropenem, percent inhibition. inhibition, % at 25 µM. hit rate 0.27% among 330,000. AID 434955; call rule not given here;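 note: growth measured after seven days incubation then overnight dye step; 0% = bacteria only wells and 100% = bacteria with antibiotic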
# * marks the source's active call; other numbers are inactive results; ? = inconclusive; nt = not tested or not shown; + = active, no number. Sampled rows, rich in hits. Any-hit rate of the full collection: about 3.6%.
SMILES,Mtb hypoxia inh,VHR inh abs,GDH-TPI inh,FBA Mtb inh,Mtb betalactam
O=C(Nc1ccccc1C(=O)NN=Cc1ccco1)c1ccc(Cl)cc1,8,nt,nt,nt,nt
O=C(NN=Cc1ccc(Br)s1)c1ccncc1,8,nt,nt,nt,nt
O=C(NNc1cccc([N+](=O)[O-])c1)/C(=C\c1cccnc1)NC(=O)c1ccccc1,6,9,44*,1,94
COC(=O)C1=CN(c2ccc(OC)cc2)C=C(C(=O)OC)C1c1cccc(F)c1,4,6,-1,26,-10
COc1cc(/C=C/c2ccc3cccc([N+](=O)[O-])c3n2)ccc1OCC(=O)O,6,30,45*,-3,nt
N#Cc1nc(-c2ccc(OCc3ccc(Cl)cc3)cc2)oc1NCCCn1ccnc1,3,1,2,1,-9
S=C(NCCN1CCOCC1)N/N=C/c1cccs1,nt,nt,35*,3,99
Cc1ccc(N/C=C2\C(=O)N(c3ccc(F)cc3F)C(c3cccnc3)S2(=O)=O)cc1 (configuration not stated),-8,16,66*,3,-6
COc1ccc(-c2csc3ncnc(N4CCN(CCO)CC4)c23)cc1,2,57*,1,4,1
O=C(NCc1ccco1)c1cccc(-c2cncc3nccn23)c1,nt,nt,-2,123*,nt
O=C(Nc1ccc(C(=O)O)cc1)/C(=C\c1ccc2c(c1)OCO2)NC(=O)c1ccc(Br)cc1,nt,20,20,0,-3
Cc1ccc(-c2nc(-c3ccncc3)no2)cc1,-1,-1,2,2,-3
CCCCn1c(NS(=O)(=O)c2ccc(C)cc2)c(C(=O)OCC)c2nc3ccccc3nc21,nt,-14,8,16,7
CN(C)c1ccc(C(=O)Nc2cccc(S(=O)(=O)NC3=NCCCCC3)c2)cc1,6,nt,31*,-1,-4
COc1ccc(OCc2cc(C=NNC(=O)c3ccccc3)ccc2OC)cc1,-3,nt,nt,nt,nt
COCc1c(C(=O)Nc2nnc(C3CC3)s2)oc2ccccc12,nt,nt,44*,-1,nt
COc1ccc(-c2cc3ccc(O)cc3oc2=O)cc1,2,7,27,+,?
Cc1sc(-n2c(C)cc(C=Nn3cnnc3)c2C)c(C#N)c1C,0,nt,nt,nt,nt
CC(=CCC1=C(C)C(=O)c2ccccc2C1=O)CCCC(C)CCCC(C)CCCC(C)C (configuration not stated),1,nt,nt,nt,nt
CN1C[C@H](CO)C=C2c3cccc4[nH]cc(c34)C[C@H]21,nt,7,9,172*,-10
O=C1NC(=S)SC1=C1CCCCCC1,17,-18,33*,-1,-3
O=[N+]([O-])c1ccc(N2CCOCC2)c(S(=O)(=O)N2CCOCC2)c1,-3,12,8,2,5
COc1ccc2oc(=O)c(C(=O)Nc3ccccc3O)cc2c1,7,12,0,-8,63
COc1ccc(C(=O)N/C(=C\c2cn(C)c3ccccc23)C(=O)NCCCN2CCOCC2)cc1OC,15,2,20,6,-2
COc1ccc(CN(C(=S)Nc2ccccc2)C2CC(=O)N(c3ccc(F)cc3)C2=O)cc1 (configuration not stated),nt,-8,8,3,-2
SMILES,Mtb hypoxia inh,VHR inh abs,GDH-TPI inh,FBA Mtb inh,Mtb betalactam
CS(=O)(=O)c1nc(-c2cccs2)cc(C(F)(F)F)n1,nt,19,nt,nt,100
Nc1cc(S(=O)(=O)C(F)(F)F)ccc1C(=O)O,13,22,14,1,-13
CC1CN(C(=O)COC(=O)c2ccc(F)cc2Cl)CC(C)O1 (configuration not stated),16,50*,16,1,6
COc1ccc(-c2cc(-c3ccccc3)nc(=O)[nH]2)cc1,7,-3,14,+,-4
CC(=NNS(=O)(=O)c1ccc(C)cc1)c1ccc(C)o1,-5,nt,nt,nt,nt
COc1ccc(OCC(=O)NC2CCCCCCC2)cc1,-3,56*,1,0,0
C/C(=N/NC(=O)c1sc(NS(=O)(=O)c2ccccc2)nc1C)c1sc(N)nc1C,nt,10,38*,6,0
COCCCNC(=O)/C(C#N)=C/c1c(N2CCN(C)CC2)nc2ccccn2c1=O,-13,nt,2,140*,-8
O=C(NN=Cc1ccncc1)c1cc([N+](=O)[O-])cc([N+](=O)[O-])c1,7,nt,nt,nt,nt
CCOP(=O)(Nc1cccc2oc(=O)c3ccccc3c12)OCC,nt,nt,3,116*,nt
O=C(NCC(=O)N(c1ccccc1)C(C(=O)NC1CCCC1)c1ccncc1)c1cccs1 (configuration not stated),0,7,9,1,-4
COc1cccc(C2CC(c3cccs3)=NN2C(=O)CSC2=NN3CCCC(=O)N=C3S2)c1OC (configuration not stated),2,53*,3,2,3
CC(C)NC(=O)N(C)CC1Oc2ccc(NC(=O)CCN3CCOCC3)cc2CC(=O)N(C(C)CO)CC1C (configuration not stated),8,nt,nt,nt,nt
COC(=O)[C@@]1(Cc2ccc(OC)cc2)C2c3cc(C(=O)N4CCCC4)n(CCn4cc([N+](=O)[O-])nc4C)c3CC2CN1C(=O)c1ccccc1 (some centres not stated),1,nt,nt,nt,nt
Cc1cc(OCC(=O)N2CCN(c3cccc(Cl)c3)CC2)c2c(C)c(C)c(=O)oc2c1,-3,17,7,2,7
O=C(Nc1ncc2c(n1)-c1ccccc1OC2)c1ccccc1Cl,5,40,20,113*,6
CC(NC(=O)OCc1ccccc1)c1nnc(C(C)NC(=O)OCc2ccccc2)o1 (configuration not stated),13,nt,nt,nt,nt
Cc1cc(C(=O)Nc2nnc(-c3ccccc3)s2)no1,21,26,32*,-3,nt
Cc1cc(=O)n2[nH]c(C(=O)O)nc2n1,4,-1,4,8,-7
O=c1c2c3nc4ccccc4nc3n(CC3CCCO3)c2ncn1CCc1ccccc1 (configuration not stated),nt,27,7,25,-11
COc1cccc(C(C)=NNc2ncc(Cl)cc2Cl)c1,4,nt,nt,nt,nt
Cc1cccc(Cn2c(C(C)O)nc3ccccc32)c1 (configuration not stated),6,6,2,0,6
OCC1(CCc2ccccc2)CCCN(C/C=C/c2ccccc2)C1 (configuration not stated),15,57*,-9,-1,-1

# High-throughput results (PubChem)
